Data published in PubChem BioAssay AID1159580 (chemical genetic matrix, 2015).
About 2,000 (36%) of roughly 5,500 compounds were called active. Inconclusive results (about 18%) are left out. Cut-off read from the data, not from the text of the source: active = normalized growth mostly below about 0.91 (no sharp cut-off); inconclusive = no clear call, values can overlap the other calls; inactive = mostly above about 0.92. Some of the results follow.

Experiment: chemical genetic growth profiling, strain panel (AID 1159580);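 note: tested at 20 µM; growth read once vehicle control cultures reached saturation at 30 °C; 1 = growth at the plate median or of vehicle wells; lower values mean less growth of the strain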
Conditions: S. cerevisiae deletion strains, growth OD

Measured: normalized growth

CC(=O)c1ccc(Sc2ccccc2)c([N+](=O)[O-])c1
active: locus YAR019C, strain CDC15, stronger effect = lower value 0.877 | locus YBL105C, strain PKC1, stronger effect = lower value 0.878 | locus YBR135W, strain CKS1, stronger effect = lower value 0.864 | locus YBR136W, strain MEC1, stronger effect = lower value 0.874 | locus YBR160W, strain CDC28, stronger effect = lower value 0.876 | locus YDL017W, strain CDC7, stronger effect = lower value 0.879 | locus YDL028C, strain MPS1, stronger effect = lower value 0.885 | locus YDL101C, strain DUN1, stronger effect = lower value 0.873 | locus YDL108W, strain KIN28, stronger effect = lower value 0.876 | locus YDL132W, strain cdc53, stronger effect = lower value 0.87 | locus YDR052C, strain DBF4, stronger effect = lower value 0.898 | locus YDR054C, strain cdc34, stronger effect = lower value 0.845 | locus YDR226W, strain ADK1, stronger effect = lower value 0.857 | locus YFL009W, strain cdc4, stronger effect = lower value 0.868 | locus YFL029C, strain CAK1, stronger effect = lower value 0.87 | locus YFR003C, strain YPI1, stronger effect = lower value 0.874 | locus YFR028C, strain CDC14, stronger effect = lower value 0.865 | locus YGR092W, strain DBF2, stronger effect = lower value 0.387 | locus YHR030C, strain SLT2, stronger effect = lower value 0.75 | locus YIL147C, strain SLN1, stronger effect = lower value 0.875 | locus YJL128C, strain PBS2, stronger effect = lower value 0.778 | locus YJR016C, strain ILV3, stronger effect = lower value 0.882 | locus YKL048C, strain ELM1, stronger effect = lower value 0.753 | locus YKL193C, strain SDS22, stronger effect = lower value 0.869 | locus YLR113W, strain HOG1, stronger effect = lower value 0.698 | locus YMR001C, strain CDC5, stronger effect = lower value 0.858 | locus YMR277W, strain FCP1, stronger effect = lower value 0.859 | locus YNL006W, strain LST8, stronger effect = lower value 0.855 | locus YNL161W, strain CBK1, stronger effect = lower value 0.869 | locus YNL207W, strain RIO2, stronger effect = lower value 0.861 | locus YNL222W, strain SSU72, stronger effect = lower value 0.876 | locus YOL078W, strain AVO1, stronger effect = lower value 0.861 | locus YOR329C, strain SCD5, stronger effect = lower value 0.881 | locus YPL209C, strain IPL1, stronger effect = lower value 0.872 | locus YPL256C, strain CLN2, stronger effect = lower value 0.782 | locus YPR025C, strain CCL1, stronger effect = lower value 0.884 | locus YPR106W, strain ISR1, stronger effect = lower value 0.866 | locus YPR111W, strain DBF20, stronger effect = lower value 0.838 | strain NNK1, stronger effect = lower value 0.853 | strain TSCII, stronger effect = lower value 0.86
inactive: locus YDL214C, strain PRR2, stronger effect = lower value 0.792 | locus YDR477W, strain SNF1, stronger effect = lower value 0.788 | locus YER123W, strain YCK3, stronger effect = lower value 0.799 | locus YER133W, strain GLC7, stronger effect = lower value 0.874 | locus YFR019W, strain FAB1, stronger effect = lower value 0.88 | locus YGR040W, strain KSS1, stronger effect = lower value 0.78 | locus YGR052W, strain FMP48, stronger effect = lower value 0.784 | locus YHR079C, strain IRE1, stronger effect = lower value 0.813 | locus YHR082C, strain KSP1, stronger effect = lower value 0.859 | locus YHR205W, strain SCH9, stronger effect = lower value 0.773 | locus YJL095W, strain BCK1, stronger effect = lower value 0.756 | locus YJL157C, strain FAR1, stronger effect = lower value 0.818 | locus YJR066W, strain TOR1 (second series), stronger effect = lower value 0.823 | locus YJR066W, strain TOR1, stronger effect = lower value 0.811 | locus YKL067W, strain YNK1, stronger effect = lower value 0.788 | locus YKL101W, strain HSL1, stronger effect = lower value 0.753 | locus YKL203C, strain TOR2, stronger effect = lower value 0.814 | locus YLR133W, strain CKI1, stronger effect = lower value 0.79 | locus YLR403W, strain SFP1, stronger effect = lower value 0.756 | locus YML070W, strain DAK1, stronger effect = lower value 0.809 | locus YMR205C, strain PFK2 (second series), stronger effect = lower value 0.772 | locus YNL020C, strain ARK1, stronger effect = lower value 0.803 | locus YNL183C, strain NPR1, stronger effect = lower value 0.798 | locus YNL307C, strain MCK1 (second series), stronger effect = lower value 0.772 | locus YOL136C, strain PFK27, stronger effect = lower value 0.772 | locus YOR061W, strain CKA2, stronger effect = lower value 0.815 | locus YOR119C, strain RIO1, stronger effect = lower value 0.835 | locus YOR231W, strain MKK1, stronger effect = lower value 0.788 | locus YPL031C, strain PHO85, stronger effect = lower value 0.785 | locus YPL153C, strain RAD53, stronger effect = lower value 0.79 | locus YPL204W, strain HRR25, stronger effect = lower value 0.773
